Only some compounds are listed: those with a hit (about 4.2% of all), similar ones and a draw of the others.
TCR act: T cell receptor activation | primary human leukocytes, anti-CD3, IL-2 HTRF, 48 h | AID 504894 | Potency, µM (series often up to 9.22 µM), actives largely listed as activators | 330,000 tested, under 10 active
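Primary human leukocytes were stimulated with a-CD3 beads plus compounds for 48 hr without co-stimulation; secreted IL-2 was quantified by HTRF using a-IL-2-K (europium cryptate) and a-IL-2-d2, excited at 320nm with acceptor emission read at 665nm.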
uPA surface inh: inhibitors of cell surface uPA generation; cell surface uPA generation assay, qHTS; Potency, µM (highest dose often 38.3 µM), hits mostly inhibitors; hit rate 0.31% among 330,000; active = well fitted inhibition curve with a large enough effect; inconclusive = small, poorly fitted or top-dose-only effect; inactive = no such curve, though single readings can be large or run the other way; tested in mouse RAW 264.7 cells; also: nearly all actives have a fitted effect of over 55% in size
ClpP mod: qHTS Assay for Activators of ClpP; ATP-dependent Clp protease proteolytic subunit (Bacillus subtilis (strain 168)), P80244; purified B. subtilis ClpP, FRET peptide cleavage, 20 min; Potency, µM (highest dose often 57.5 µM); hit rate 1.9% among 340,000; AID 651965, 2013; active = well fitted falling curve with a large enough effect; inconclusive = small, poorly fitted or top-dose-only effect; inactive = no such curve, though single readings can be large or run the other way; also: the source files actives as falling curves though it sought activators and does not explain the sign; nearly all actives have a fitted effect of over 65% in size
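FRET quenching reversal measured ClpP activation: 10 microg/mL B. subtilis ClpP at pH 8 with the FRET-FV decapeptide, read at 430 nm after 320 nm excitation. The 20-min minus 0-min signal was scaled between DMSO/no-enzyme wells and ADEP (5.8 microM final).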
Sfp PPTase inh: blocks B. subtilis Sfp PPTase activity; Potency, µM, usual class: inhibitors; AID 1490; Biochemical Sfp PPTase activity, qHTS; Q9F4F7; hit rate 3.5% among 310,000;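 also: the enzyme is Sfp with the accession as filed and its product quenches rhodamine fluorescence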
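With Hepes-Na pH 7.6 buffer containing 10 mM MgCl2, Sfp (15 nM) modified BHQ-2-YbbR (12.5 uM) using rhodamine-CoA (5 uM). Two reads 30 minutes apart at 525/598 nm yielded each well's rate.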
A number is an active result; . = inactive; ? = inconclusive; / = no result shown. Unless noted, calls follow the shape of the dose curve; as a rule, active = well fitted curve in the direction sought with a large enough effect; inconclusive = small, poorly fitted or top-dose-only effect, or another doubt; inactive = no such curve, though single readings can be large; an effect the other way counts as inactive or inconclusive.

SMILES | TCR act | uPA surface inh | ClpP mod | Sfp PPTase inh
COC(=O)C1=C(CCc2ccccc2)NC(=O)NC1c1ccc(Br)cc1 (configuration not stated) | . | . | . | .
COc1cccc(C(=O)NC(=S)Nc2nnn(C)n2)c1 | . | . | . | 50µM
COc1ccc(CCN(C)CC(=O)Nc2cc(C)nc3ccccc23)cc1OC | . | . | / | 79µM
Cc1cccc2[nH]cc(/C=C3/C=Nc4ccccc43)c12 | / | / | . | /
CCOc1ccc(C(=O)NCC(C)NC(=O)c2ccc(OCC)cc2)cc1 (configuration not stated) | . | . | . | .
Nc1ncnc2c1nc(N1CCCCC1)n2[C@@H]1O[C@@H]2COP(=O)(O)O[C@H]2[C@H]1O | / | / | / | .
CCCNC(=O)C1(C)CCCN(C(=O)c2cccc(C#N)c2)C1 (configuration not stated) | / | / | . | /
COc1ccccc1/C=C/C=N\N1CCN(Cc2ccccc2Cl)CC1 | . | . | . | 22.4µM
CCOc1cc(/C=C2\SC(=S)N(C(C(=O)O)c3ccccc3)C2=O)ccc1O (configuration not stated) | . | . | . | 40µM
CCOC(=O)C1=CCC(c2ccccc2Cl)N(S(=O)(=O)c2ccc(C)cc2)C1 (configuration not stated) | / | / | . | /
CC(=O)N1CCC2(CC1)CC(=O)c1cc(OCC(=O)NCc3ccc(C)cc3)ccc1O2 | . | / | 28µM | .
CC1(C)CC(=O)C=C(c2ccc(-c3ccc4[nH]ccc4c3)cc2)C1=O | / | / | . | /
CCN(CC)C(=O)c1sc(NC(=O)c2cc(-c3ccc(C)s3)nc3ccccc23)c(C(=O)OC)c1C | . | . | . | 13µM
COc1ccc(C2Nc3ccccc3C(=O)N2Cc2ccco2)cc1COc1ccc(F)cc1 (configuration not stated) | . | . | 25µM | 40µM
Cc1nc2nc(SCC(N)=O)[nH]c2cc1Br | . | . | 15.8µM | .
COc1ccc(-c2n[nH]c(=S)n2N)c(OC)c1 | . | . | . | 35µM
Cc1cccc(NC(=O)c2oc3ccc(S(=O)(=O)N4CCCCC4)cc3c2C)c1C | / | / | . | /
CCCn1c2c(c(=N)c3c1CCC3)CCC2 | . | . | . | .
O=C(CSc1ccccn1)N1CCN(c2cccc(Cl)c2)CC1 | . | . | . | 50µM
COc1ccc(-c2nc(-c3ccccc3)c(-c3cccs3)[nH]2)cc1OC | . | . | 28µM | .
CCCOc1ccc(/C=C2/C(=O)ON=C2C)cc1OCC | . | . | . | ?
COc1cccc(-n2c(SCC(N)=O)nnc2-c2ccco2)c1 | . | . | 31.6µM | .
CN=CC1=C(O)c2ccccc2C1=O | . | . | . | .
CCc1ccc(C2=NN(C(C)=O)C(c3ccco3)C2)cc1 (configuration not stated) | . | . | . | 25µM
NS(=O)(=O)c1ccc2c(c1)C1C=CCC1C(C1CC=CCC1)N2 (configuration not stated) | . | . | . | 20µM
SMILES | TCR act | uPA surface inh | ClpP mod | Sfp PPTase inh
Nc1nonc1-c1nc2ccccc2n1CC(=O)Nc1ccccc1C(=O)O | / | / | . | /
CCn1nc(-c2ccccc2)c(-c2ccccc2)c(C(=O)Nc2nc(C)c(C(=O)N(C)C)s2)c1=O | / | / | . | /
O=C(O)Cn1c2ccccc2c2n[nH]c(=S)nc21 | . | . | / | 44.7µM
C/C(=N/NC(=O)c1cccs1)c1c(C)[nH]n(-c2nc3ccccc3s2)c1=O | . | 1.58µM | ? | .
CC(C)c1ccc(OC(=O)c2cc(-c3ccc4c(c3)OCCO4)on2)cc1 | / | / | . | /
Cc1cccc(CSC(=N)N)c1 | . | . | 13µM | .
O=c1[nH]cnc2n[nH]nc12 | / | / | . | /
C1CSC2(N1)C1CC3CC2CC(C1)C31NCCS1 (configuration not stated) | . | . | . | 20µM
CCOc1ccccc1CNC(=O)CCn1c(=O)c2cccn2c2ccc(F)cc21 | / | / | . | /
CC(CCc1ccc(O)cc1)NCCc1ccc(O)c(O)c1 (configuration not stated) | . | 7.9µM | . | ?
CCOC(=O)c1cc(C)[nH]c(=O)c1C#N | . | . | . | .
Cc1ccc(NC(=O)C2CCCN(c3nc4ccccc4s3)C2)c(C)c1 (configuration not stated) | / | / | . | /
Cc1ccc(/C=C/C(=O)N2CCN(S(=O)(=O)c3c(C)c(C)cc(C)c3C)CC2)o1 | . | . | . | 14µM
O=C(NCc1ccccc1Cl)c1ccc(S(=O)(=O)Nc2cccc(C(F)(F)F)c2)cc1 | . | . | 20µM | .
